# High-throughput results: PubChem BioAssay, National Center for Advancing Translational Sciences (NCATS)
# Many of the other results were omitted from the sample, so hits are more common in it than they were.
# Pf Dd2 growth – qHTS Primary assay for Inhibitors of Plasmodium falciparum Dd2 growth in vitro. Potency, µM (top dose mostly 28.9 µM), actives largely listed as inhibitors. P. falciparum Dd2 growth, SYBR Green, 72 h. AID 1347417, 2020. 120,000 tested, 4.3% active; active = well fitted inhibition curve with a large enough effect; note: nearly all actives have a fitted effect of over 65% in size
#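 Infected erythrocytes (Dd2, 0.3% parasitemia, 2.5% hematocrit final) are added to compound in RPMI-1640/Albumax II medium, grown 72 h at 37C in low oxygen, then lysed with saponin/Triton-X containing SYBR Green and read by fluorescence.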
# Hits are given with their value; 0 = inactive; [ ] = remark or other dose.
SMILES,Pf Dd2 growth
CCN(CC)C(=O)CSc1cn(CC(=O)N2CCCCCC2)c2ccccc12,0
Cc1nc2scc(CC(=O)NCc3ccco3)n2c(=O)c1-c1cc(C)n(-c2cc(F)ccc2F)n1,0
CN1[C@@H](CCC(=O)NCc2ccco2)CNC(=O)[C@@H]2[C@H]1CCN2Cc1cccs1,0
OC(COc1ccccc1-c1ccncc1)CN1CCOCC1 (stereo not given),0
O=C(O)c1cc(-n2c(/C=C\c3ccc(F)cc3)nc3ccccc3c2=O)ccc1Cl,0
COc1cccc(CNCC2(COc3ccccc3)C[C@@H](O)[C@@H](O)C2)c1 (stereo not given in full),4µM
CN(C)CC1(O)CCC2(CCN(C(=O)c3ccccc3)CC2)CC1,0
COCCN1C(=O)c2cccn2CC1CNS(=O)(=O)Cc1ccccc1F (stereo not given),0
CC(C)CC(=O)N1CCCN(C(=O)C2CC2)c2ccccc21,0
Cc1ccc(Cn2c(SCc3ccc(C(=O)NC4CCCC4)cc3)nc3ccncc32)cc1,11µM
COc1cccc(C(=O)N2CC(CO)C3(CCNCC3)C2)c1OC (stereo not given),0
O=c1c2cc3c(cc2nc2sc(Nc4ccc(F)c(Cl)c4)nn12)OCO3,0
O=C(Nc1ccc(-c2nnc3n2CCCC3)cc1)Nc1ccccc1Br,0
COc1ccccc1CCN1CCCC(CN(C)C(=O)Cn2cccnc2=O)C1 (stereo not given),0
CCn1cc(CN2CCN(C(=O)COc3ccccc3)CC2)ccc1=O,0
Cc1cc(C(=O)N2CCC3(CC2)CC(N(Cc2ccc(F)cc2)C2CC2)CCO3)n(C)n1 (stereo not given),0
COc1cccc(NC(=O)Cn2c(N3CCc4ccccc4C3)nc(C)cc2=O)c1,0
Cc1cc(C[C@@H]2COC[C@@H]2NC(=O)CN(C)Cc2cccnc2)on1,0
COc1ccc(-c2nn(-c3ccccc3)cc2CN2CCCC(CO)C2)c(F)c1 (stereo not given),8.9µM
O=C1NCCCCCN(C(=O)NC2CCCCC2)[C@@H]2C[C@@H](C(=O)N3CCc4ccccc4C3)C[C@H]12,8.9µM
CC(C)c1cc(C(=O)N2CC[C@H](N3CCOCC3)[C@H](CCCO)C2)nc(N)n1,0
CCOc1cccc(-c2nnc(CCC(=O)NCCCc3ccccc3)c(=O)[nH]2)c1,0
Clc1ccc(CN2CCC(CNc3ncnc4onc(-c5ccc(Cl)cc5)c34)CC2)cc1,4.47µM
CC(=O)N1CCC2(C1)C(=O)N(CCc1ccccc1)c1ccccc12 (stereo not given),0
COc1ccc(C(CNC(=O)COc2ccc(C)c(C)c2)N2CCCCC2)cc1 (stereo not given),11µM
SMILES,Pf Dd2 growth
COC(=O)c1ccccc1NC(=O)Cn1cccc1-c1nc(-c2ccccc2)no1,0
O=C1NCCCCCCN(C(=O)Cc2ccccc2)[C@H]2CCCC[C@@H]12,0
CCNC(=O)N1CCc2c(c(-c3nncn3-c3ccccc3)nn2C)C1,0
COc1ccc(-c2nc3c(c(=O)[nH]2)CCN(C(=O)NCC2CCCO2)C3)cc1 (stereo not given),0
CNC(=O)CCn1ncc2cc(OCc3ccccc3-c3cccc(OC)c3)ccc21,0
O=C(c1ccc(Cl)cc1)N1CC2(CCN(Cc3ccc(Cl)cc3)CC2)Cc2ccccc21,12.6µM
O=C(C1CCCC1)N1CC2(CCCN(Cc3c[nH]c4ccccc34)C2)Cc2ccccc21 (stereo not given),7.1µM
Cc1cc(C)cc(Nc2cc(C(=O)NCCCN(C)C3CCCCC3)c3ccccc3n2)c1,6.3µM
Cc1noc(C)c1S(=O)(=O)N1CCCN(Cc2ccncc2)C(c2ccccc2)CC(=O)NCC1 (stereo not given),1.1µM
Cc1ccc(NC(=O)CSc2ncccc2C(=O)Oc2ccccc2Cl)cc1Cl,0
CN(CC1CCOCC1)C(=O)CCCc1ccccc1,0
Cc1ccc(NC(=O)c2ccc(N3CC4CC(C3)[C@H]3CCCC(=O)N3C4)nc2)cc1 (stereo not given in full),0
c1ccc(-c2ccnc3nc(C4CC4)nn23)cc1,0
COc1ccc(C(=O)CC2(O)C(=O)Nc3c(C)cccc32)c(OC)c1OC (stereo not given),0
COc1cc(Cl)c(C)cc1NC(=O)CSc1nc2c(c(=O)[nH]1)CCC2,0
CCOc1ccc(-c2nc(C3CC(=O)N(c4ccc(OC)cc4)C3)no2)cc1 (stereo not given),0
CC(C)NC(=O)c1cc(-c2cccc(C(F)(F)F)c2)c2nncn2n1,0
COc1cc(=O)n2c(c1C(=O)Nc1ccc(F)c(Cl)c1)CCCC2,0
COc1ccc(C(=O)N2CCn3c(nnc3[C@@H]3C[C@@H](O)CN3Cc3ccccc3)C2)cc1,0
Cc1cnc(CC2CCN(S(=O)(=O)c3ccc(C#N)cc3)C2)n1C1CC1 (stereo not given),10µM
Cc1ccc(OCC(=O)Nc2cccc(C(=O)OCc3cc(=O)n4c(C)csc4n3)c2)cc1,0
COC(=O)CNC(=O)N1CCN(C(=O)N2CC3CC(C2)[C@H]2CCCC(=O)N2C3)CC1 (stereo not given in full),0
CS(=O)(=O)NC[C@H]1Cn2c(-c3ccc4c(c3)OCCO4)cnc2CO1,0
CCOc1ccc(S(=O)(=O)N(C(C)=O)c2ccc3oc(C)c(C(=O)OC)c3c2)cc1,0
COc1ccc(Nc2cc(C)nc3c(C)c(C)ccc23)cc1,0
SMILES,Pf Dd2 growth
CCOC(=O)C1(Cc2cccc(OC)c2)CCNCC1,5µM
O=C(NC1CCCCC1)c1ccc(CSc2nc3ccncc3n2Cc2cccc(F)c2)cc1,11.2µM
Cc1ccc(OCc2ccc(-c3nc(C#N)c(N4CCC(C)CC4)o3)o2)cc1,0
O[C@@H]1C[C@@H](c2nc(-c3ccc4c(c3)OCO4)no2)N(Cc2ccccc2)C1,0
O=C(N[C@H]1CCOC[C@H]1C1CCOCC1)c1cc2ncccn2n1,0
Cc1nn(C)c(C)c1C(C)NC(=O)c1ccc(CC2CCN(C(=O)C3CC3)CC2)cc1 (stereo not given),0
COc1ccc(-c2cc3c(nc2-c2ccccc2)nc(C(=O)NCCN(C)C)n3C)cn1,7.1µM
c1ccc(-c2ccnc(NCC(c3ccncc3)N3CCOCC3)n2)nc1 (stereo not given),0
O=C(CC1CCN(C(=O)Cc2ccccc2F)C1)NC1CC1 (stereo not given),0
Cc1ccc(C(=O)N2CCCCCCNC(=O)[C@@H]3C[C@@H](C(=O)N4CCc5ccccc5C4)C[C@@H]32)s1,7.94µM
COC[C@@H]1CN(C(=O)Cc2ccc(Cl)cc2)C[C@H]1c1ccncc1,0
CCc1cc(=O)n(CC(=O)Nc2ccccc2C)c(-c2cccc(F)c2)n1,0
COc1ccc(N(Cc2cccs2)C(=O)COc2cccc(Cl)c2)cc1,0
COC(=O)C1=CN(CC(=O)NCc2cccc(OC)c2)S(=O)(=O)N=C1C,0
CCNc1ncnc2sc3c(c12)CCN(Cc1ccncc1)C3,13µM
Cc1ncoc1C(=O)N1CCCC1C(=O)Nc1cccc(-c2ccc(F)cc2)c1 (stereo not given),0
CN1CC(=O)N(c2ccccc2F)Cc2c(NCCc3ccccc3F)ncnc21,0
Cc1ccc(C)c(N2CCN(CCCNC(=O)Cn3ncc4c5ccccc5n(C)c4c3=O)CC2)c1,0
